The values that follow come from PubChem BioAssay AID743100 (Vanderbilt Specialized Chemistry Center, 2013).

Each structure is given as a SMILES string. Active and inactive are the calls of the source.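 How the source made its calls: active means calcium response above 60% of the acetylcholine maximum at human M5, as a positive modulator; inactive means the rest.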

The target of the test is Muscarinic acetylcholine receptor M5 (Homo sapiens) (UniProt P08912). Briefly: potentiators of ACh response at human M5 – cell-based, single concentration, CHO-K1 hM5, calcium flux (AID 743100). The following applies: CHO-K1 hM5, Fluo-4 calcium flux, ACh EC20, stronger effect = higher value; at 10 µM unless noted.
Chain of Muscarinic acetylcholine receptor M5 (Homo sapiens) (P08912 whole entry, looked up): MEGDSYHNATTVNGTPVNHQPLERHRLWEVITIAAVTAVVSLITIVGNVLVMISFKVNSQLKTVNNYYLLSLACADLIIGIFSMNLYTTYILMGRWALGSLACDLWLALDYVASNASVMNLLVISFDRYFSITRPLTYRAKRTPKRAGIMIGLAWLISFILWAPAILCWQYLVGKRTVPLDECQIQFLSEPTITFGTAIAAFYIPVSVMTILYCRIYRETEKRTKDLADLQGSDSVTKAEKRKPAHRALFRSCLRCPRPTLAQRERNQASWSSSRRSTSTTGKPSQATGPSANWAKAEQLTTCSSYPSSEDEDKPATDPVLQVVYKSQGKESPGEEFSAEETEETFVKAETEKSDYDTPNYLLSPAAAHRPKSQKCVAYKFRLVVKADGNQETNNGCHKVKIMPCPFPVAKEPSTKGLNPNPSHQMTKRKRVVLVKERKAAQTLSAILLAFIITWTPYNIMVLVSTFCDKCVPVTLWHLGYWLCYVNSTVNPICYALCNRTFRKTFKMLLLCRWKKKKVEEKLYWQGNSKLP
Turning to `CCN(Cc1ccccc1)C(=O)C1CCN(S(=O)(=O)CC(C)(C)C)CC1`, the % ACh max response is 17% [at 30 µM] (inactive).

In the case of `CCN(Cc1ccccc1)C(=O)C1CCN(S(=O)(=O)c2ccc(F)cc2)CC1`, the % ACh max response was 56.2% [at 30 µM] (inactive).

For `CC1c2ccccc2CCN1C(=O)C1CCN(S(=O)(=O)c2ccc3occc3c2)CC1` (configuration not stated), the % ACh max response was 28.5% (inactive).

For `CCN(Cc1ccc(C(F)(F)F)cc1)C(=O)C1CCN(S(=O)(=O)c2ccc3cn[nH]c3c2)CC1`, the % ACh max response was 24.2% (inactive).

For the compound `CCN(Cc1ccc(Oc2ccccc2)cc1)C(=O)C1CCN(S(=O)(=O)c2ccc3cn[nH]c3c2)CC1`, the % ACh max response is 39.1% (inactive).

As for `CCN(Cc1ccccc1)C(=O)C1CCN(S(=O)(=O)c2ccccc2C)CC1`, the % ACh max response was 28.6% [at 30 µM] (inactive).

In the case of `CN(C)C(=O)C1(Cc2ccccc2)CCN(S(=O)(=O)c2ccc3occc3c2)CC1`, the % ACh max response is 8.49% (inactive).

`CCN(Cc1ccccc1)C(=O)C1CCN(S(=O)(=O)c2cc(C)ccc2C)CC1`: the % ACh max response was 24.5% [at 30 µM] (inactive).

On to `CCN(Cc1ccccc1)C(=O)C1CCN(S(=O)(=O)c2ccc(C(F)(F)F)cc2)CC1`, for which the % ACh max response is 62.6% [at 30 µM] (active).

As for `CCN(C(=O)C1CCN(S(=O)(=O)c2cc(F)c(F)c(F)c2)CC1)[C@H](C)c1ccccc1`, the % ACh max response is 71.9% (active).

For `CCN([C@H](C)c1ccccc1)S(=O)(=O)C1CCN(S(=O)(=O)c2ccc3occc3c2)CC1`, the % ACh max response was 14.6% (inactive).

On to `CCN([C@H](C)c1ccccc1)S(=O)(=O)C1CCN(S(=O)(=O)c2ccc3[nH]ncc3c2)CC1`, for which the % ACh max response is 18.7% (inactive).

On to `CCN(C(=O)C1CCN(S(=O)(=O)c2ccc3occc3c2)CC1)[C@H](C)c1ccccc1C(F)(F)F`, for which the % ACh max response was 34.4% (inactive).

Turning to `CCN(CC1CCN(S(=O)(=O)c2ccc3occc3c2)CC1)C(=O)c1ccccc1`, the % ACh max response was 10.9% (inactive).

Consider `CCN(Cc1ccc(SC)cc1)C(=O)C1CCN(S(=O)(=O)c2ccc3cn[nH]c3c2)CC1`, for which the % ACh max response was 14% (inactive).

Turning to `CCN(Cc1ccccc1F)C(=O)C1CCN(S(=O)(=O)c2ccc3cn[nH]c3c2)CC1`, the % ACh max response was 69.8% (active).

Regarding `CCN(Cc1ccccc1)C(=O)C1CCN(S(=O)(=O)c2ccc3occc3c2)CC1`, the % ACh max response is 82.1% [at 30 µM] (active).

With `CCN(CC1CCN(S(=O)(=O)c2ccc(OC)cc2)CC1)C(=O)c1ccccc1`, the % ACh max response is 15.2% (inactive).

Consider `O=C1N(Cc2ccccc2C(F)(F)F)CCCC12CCN(S(=O)(=O)c1ccc3[nH]ncc3c1)CC2`, for which the % ACh max response was 22.6% (inactive).

In the case of `CCN(Cc1ccccc1)C(=O)C1CCN(C(=O)c2ccc(OC)cc2)CC1`, the % ACh max response was 25.5% [at 30 µM] (inactive).

Regarding `CCOC(=O)C1(Cc2ccccc2)CCN(S(=O)(=O)c2ccc3occc3c2)CC1`, the % ACh max response is 18.7% (inactive).

As to `CCN(Cc1ccccc1)C(=O)C1CCN(S(=O)(=O)c2ccc3c(cnn3C)c2)CC1`, the % ACh max response was 63.3% (active).

Regarding `CCN(Cc1ccccc1)C(=O)C1CCN(S(=O)(=O)c2ccc3[nH]ncc3c2)CC1`, the % ACh max response is 84.3% [at 30 µM] (active).

Consider `CCN(Cc1ccccc1)C(=O)C1CCN(S(=O)(=O)Cc2ccc(Br)cc2)CC1`, for which the % ACh max response was 26.2% [at 30 µM] (inactive).

With `CCN(Cc1cccc(Cl)c1)C(=O)C1CCN(S(=O)(=O)c2ccc3cn[nH]c3c2)CC1`, the % ACh max response is 73.9% (active).

As for `CCN(Cc1ccccc1C(F)(F)F)C(=O)C1(F)CCN(S(=O)(=O)c2ccc3[nH]ncc3c2)CC1`, the % ACh max response is 75.9% (active).

On to `O=C(C1CCN(S(=O)(=O)c2ccc3[nH]ncc3c2)CC1)N1Cc2ccccc2C1`, for which the % ACh max response is 32.5% (inactive).

Take `CCN(Cc1ccccc1C(F)(F)F)C(=O)C1(F)CCN(S(=O)(=O)c2ccc3occc3c2)CC1`: the % ACh max response is 54% (inactive).

Take `CCN(Cc1ccc(F)cc1)C(=O)C1CCN(S(=O)(=O)c2ccc3cn[nH]c3c2)CC1`: the % ACh max response was 52.1% (inactive).

Consider `CCN(Cc1ccccc1C#N)C(=O)C1CCN(S(=O)(=O)c2ccc3cn[nH]c3c2)CC1`, for which the % ACh max response was 36.8% (inactive).

Consider `CCN(Cc1ccccc1)C(=O)C1CCN(S(=O)(=O)c2cccc(OC)c2)CC1`, for which the % ACh max response was 72.2% [at 30 µM] (active).

With `CCN(Cc1cccc(C(F)(F)F)c1)C(=O)C1CCN(S(=O)(=O)c2ccc3cn[nH]c3c2)CC1`, the % ACh max response is 35.4% (inactive).
